“And” between values parts separate entries of the source, which are not always exact repeats. Equal values may be shown once. Records with an inconclusive call do not appear. The source made the active and inactive calls. Unless noted, calls come from the whole dose curve; as a rule, active = well fitted curve in the direction sought with a large enough effect in the repeat runs; inconclusive = weak or mixed curves; inactive = no such curve, though single readings can be large; an effect the other way counts as inactive or inconclusive.
What was measured:
[1] = biological target: Nuclear receptor subfamily 1 group I member 3 (Homo sapiens) (UniProt Q14994); experiment: qHTS assay to identify small molecule agonists of the constitutive androstane receptor (CAR) signaling pathway (AID 1224839);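 note: HepG2 cells stably carrying human CAR and a CYP2B6 luciferase reporter; % is set by controls: 0 for no effect and ±100 for the full control effect; nearly all actives have a fitted effect of over 15% in size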
Procedure, shortened: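 HepG2 cells stably expressing hCAR and a CYP2B6-2.2kb luciferase reporter were treated with compounds at 15 concentrations plus 0.75 uM PK11195 (final) for 24 h at 37 C; luminescence was read after ONE-Glo addition.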

[2] = qHTS assay to identify small molecule agonists of the hypoxia (HIF-1) signaling pathway - cell viability counter screen (AID 1224844; calls by dose curve; note: nearly all actives have a fitted effect of over 50% in size; note: potency is the fitted concentration of half-maximal effect)
Procedure, shortened: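 In this counter screen, HRE-bla ME-180 cell viability after 17 hrs of compound exposure at 37C was read by CellTiter-Glo luminescence, multiplexed with the beta-lactamase reporter measurement.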

[3] = A CellTox Green Cytotoxicity Assay to monitor cytotoxicity in HEK293 cells - 0 hour (AID 1224869); note: % is set by controls: 0 for no effect and ±100 for the full control effect; nearly all actives have a fitted effect of over 50% in size
Procedure, shortened: (§1)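 Real-time, in one plate: 600 HEK293 cells/well with dead-cell DNA dye, pinned compound after 5 h, 37 C incubation over 40 h; viable cells give no appreciable fluorescence.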

[4] = qHTS assay to identify small molecule agonists of the estrogen related receptor signaling pathway with the pleiotropic PPARgamma coactivator (PGC) from Tox21 10K library (AID 1224842); note: % is set by controls: 0 for no effect and ±100 for the full control effect; nearly all actives have a fitted effect of over 15% in size
Procedure, shortened: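 PGC/ERR reporter cells (NTP line) were seeded 2,000 per well, rested 6 h at 37 C/5% CO2, then pin-dosed with compounds in DMSO for 18 h at 37 C; luciferase read by One-Glo luminescence after 30 min at room temperature.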

[5] = biological target: Thyrotropin receptor (Homo sapiens) (UniProt P16473); experiment: qHTS assay to identify small molecule agonists of the thyroid stimulating hormone receptor (TSHR) signaling pathway (AID 1224843; calls by dose curve; note: % is set by controls: 0 for no effect and ±100 for the full control effect; nearly all actives have a fitted effect of over 45% in size)
Procedure, shortened: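 Using 15 concentrations per compound in triplicate, cAMP production was monitored in TSHR-HEK293 cells after 30 min compound incubation at RT; HTRF reagents followed, with fluorescence intensity recorded after 1 h.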

[6] = qHTS assay to identify small molecule agonists of H2AX - cell viability counter screen (AID 1224847; calls by dose curve; note: nearly all actives have a fitted effect of over 30% in size; note: potency is the fitted concentration of half-maximal effect)
Procedure, shortened: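 Wild-type CHO-K1 cells (10% FBS medium) were plated overnight at 37C, exposed to compounds at 15 concentrations for 3 hr at 37C (0.76% DMSO final), and viability was read as CellTiter-Glo luminescence after 30 min at room temperature.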

[7] = qHTS assay to identify small molecule antagonists of the estrogen related receptor (ERR) signaling pathway from Tox21 library (AID 1224848); note: nearly all actives have a fitted effect of over 50% in size; note: potency is the fitted concentration of half-maximal effect
Procedure, shortened: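 Tox21 10K compounds in DMSO tested for ERR pathway antagonism in NTP's ERR cell line; 18 h, 37 C exposure; ONE-Glo luminescence.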

[8] = qHTS assay to identify small molecule agonists of the estrogen related receptor (ERR) signaling pathway from Tox21 library (AID 1224849; calls by dose curve; note: % is set by controls: 0 for no effect and ±100 for the full control effect; nearly all actives have a fitted effect of over 15% in size); settings: ERR reporter cell line, ONE-Glo luciferase, 18 h; at 92.4 µM (top of the series) unless noted
Procedure, shortened: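 Luciferase activity in ERR pathway reporter cells served as the agonist readout; exposure lasted 18 h at 37 C, with ONE-Glo detection after 30 min at room temperature.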

[9] = qHTS RealTime-Glo MT Cell Viability Assay in HepG2 cells - 24 hour (AID 1224867); note: nearly all actives have a fitted effect of over 50% in size; note: potency is the fitted concentration of half-maximal effect
Procedure, shortened: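 qHTS, HepG2, 600 cells/well, RealTime-Glo (NanoLuc + prosubstrate) added with cells; 5 h preincubation; DMSO compound addition; 37 C; luminescence at 0/8/16/24/32/40 h.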

[10] = qHTS RealTime-Glo MT Cell Viability Assay in HepG2 cells - 40 hour (AID 1224870); note: nearly all actives have a fitted effect of over 50% in size; note: potency is the fitted concentration of half-maximal effect
Procedure, shortened: (§2)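 HepG2 cells mixed with RealTime-Glo MT reagents (NanoLuc plus cell-permeant prosubstrate) were seeded at 600 cells/well, incubated 5 h at 37 C/5% CO2, then pinned with compounds in DMSO; nonlytic luminescence tracked viability during 40 h treatment.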

[11] = A CellTox Green Cytotoxicity Assay to monitor cytotoxicity in HEK293 cells - 40 hour (AID 1224871); note: nearly all actives have a fitted effect of over 45% in size; note: potency is the fitted concentration of half-maximal effect
Procedure, shortened: as §1

[12] = qHTS RealTime-Glo MT Cell Viability Assay in HEK293 cells - 16 hour (AID 1224872); note: nearly all actives have a fitted effect of over 50% in size; note: potency is the fitted concentration of half-maximal effect
Procedure, shortened: (§3)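 Assay medium contained NanoLuc luciferase plus cell-permeant prosubstrate, added with HEK293 cells at 600 cells/well. After 5 h at 37 C/5% CO2 compounds were added; plates stayed at 37 C for 40 h with serial luminescence reads.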

[13] = qHTS assay to identify small molecule antagonists of the estrogen related receptor signaling pathway with the pleiotropic PPARgamma coactivator (PGC) from Tox21 10K library - cell viability counter screen (AID 1224840; active = well fitted cell-killing curve with a large enough effect in the repeat runs, not every such curve was filed as active; note: nearly all actives have a fitted effect of over 40% in size; note: potency is the fitted concentration of half-maximal effect)
Procedure, shortened: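 Readout: fluorescence intensity from CellTiter-Fluor after 30 min at 37 C/5% CO2. Preceded by 17.5 h treatment of PGC/ERR cells with DMSO-dissolved compounds, added 6 h post-seeding.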

[14] = qHTS RealTime-Glo MT Cell Viability Assay in HEK293 cells - 32 hour (AID 1224868)
Procedure, shortened: as §3

[15] = qHTS RealTime-Glo MT Cell Viability Assay in HepG2 cells - 8 hour (AID 1224873); note: nearly all actives have a fitted effect of over 55% in size; note: potency is the fitted concentration of half-maximal effect
Procedure, shortened: as §2

[16] = qHTS assay to identify small molecule antagonists of the estrogen related receptor signaling pathway with the pleiotropic PPARgamma coactivator (PGC) from Tox21 10K library (AID 1224841; call rule not given here)
Procedure, shortened: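 One-Glo luminescence, measured after half an hour at room temperature, quantified reporter output of PGC/ERR cells. These had been plated at 2,000 per well, incubated 6 h, dosed with compounds in DMSO, then kept 18 h at 37 C.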

Nuclear receptor subfamily 1 group I member 3 (Homo sapiens), sequence (Q14994 whole entry, looked up): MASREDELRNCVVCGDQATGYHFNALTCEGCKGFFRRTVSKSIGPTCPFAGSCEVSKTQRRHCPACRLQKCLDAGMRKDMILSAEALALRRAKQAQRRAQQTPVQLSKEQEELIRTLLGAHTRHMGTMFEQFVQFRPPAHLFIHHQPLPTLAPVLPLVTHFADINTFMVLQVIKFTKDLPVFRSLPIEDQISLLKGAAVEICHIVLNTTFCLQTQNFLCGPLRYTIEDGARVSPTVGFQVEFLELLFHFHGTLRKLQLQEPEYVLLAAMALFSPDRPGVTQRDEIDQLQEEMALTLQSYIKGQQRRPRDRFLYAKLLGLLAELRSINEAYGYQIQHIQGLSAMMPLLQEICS
Thyrotropin receptor (Homo sapiens), sequence (P16473 whole entry, looked up): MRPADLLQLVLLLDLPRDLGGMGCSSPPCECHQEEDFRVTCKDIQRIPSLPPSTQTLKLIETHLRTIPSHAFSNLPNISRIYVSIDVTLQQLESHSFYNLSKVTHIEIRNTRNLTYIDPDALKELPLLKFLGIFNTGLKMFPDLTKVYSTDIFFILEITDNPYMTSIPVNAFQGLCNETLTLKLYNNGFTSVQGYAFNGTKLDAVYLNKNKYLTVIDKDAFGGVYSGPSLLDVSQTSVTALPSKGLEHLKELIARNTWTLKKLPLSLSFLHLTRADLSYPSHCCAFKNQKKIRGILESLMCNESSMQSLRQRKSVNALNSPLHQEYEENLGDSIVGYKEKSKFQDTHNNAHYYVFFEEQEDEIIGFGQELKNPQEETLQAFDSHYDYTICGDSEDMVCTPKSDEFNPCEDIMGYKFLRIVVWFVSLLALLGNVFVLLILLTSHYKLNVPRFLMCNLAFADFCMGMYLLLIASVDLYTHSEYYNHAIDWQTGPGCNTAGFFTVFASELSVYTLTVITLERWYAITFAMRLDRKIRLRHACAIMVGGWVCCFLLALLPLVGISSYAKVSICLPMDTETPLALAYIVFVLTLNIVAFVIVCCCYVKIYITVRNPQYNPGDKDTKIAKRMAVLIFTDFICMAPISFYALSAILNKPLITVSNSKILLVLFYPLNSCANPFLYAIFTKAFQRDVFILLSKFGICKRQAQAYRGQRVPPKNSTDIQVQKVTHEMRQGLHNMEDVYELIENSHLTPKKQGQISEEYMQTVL

C=CC(=O)OCC(O)COc1ccccc1 (configuration not stated)
inactive: Potency [1] | Potency [3]
active: Potency [2] 38.9 µM

Cc1oc(-c2ccccc2)nc1CCOc1ccc(C[C@H](Nc2ccccc2C(=O)c2ccccc2)C(=O)O)cc1
active: Potency [6] 80 µM
inactive: Potency [4] | Potency [5] | Potency [7] | activity change, positive = activation [8] -13.2% | Potency [9] | Potency [10] | Potency [11] | Potency [12]

C[C@@]12C(=O)OC(=O)[C@]1(C)C1CCC2O1
active: Potency [9] 4.77 µM | Potency [10] 1.69 µM | Potency [12] 5.35 µM
inactive: Potency [1] | Potency [2] | Potency [3] | Potency [11]

CC(C)c1cccc(C(C)C)c1N1C(=O)c2ccc(O)cc2C1=O
active: Potency [6] 80 µM | Potency [9] 49 µM | Potency [10] 43.6 µM
inactive: Potency [13] | Potency [5] | Potency [2] | Potency [3]

CCN=c1cc2oc3cc(NCC)c(C)cc3c(-c3ccccc3C(=O)OCC)c-2cc1C
active: Potency [2] 38.9 µM | Potency [6] 7.1 µM and 31.8 µM | Potency [7] 108 nM and 122 nM | Potency [9] 43.5 µM and 24.5 µM | Potency [14] 1.09 µM and 1.38 µM | Potency [10] 43.5 µM and 21.9 µM | Potency [11] 7.73 µM and 12.3 µM | Potency [12] 8.68 µM and 6.17 µM | Potency [15] 24.5 µM and 21.9 µM
inactive: Potency [1] | Potency [4] | activity change, positive = activation [8] -79.8% and -73.2%

CN(C)CCOC(c1ccccc1)c1ccccc1 (tested in a mixture with another compound)
inactive: Potency [13] | Potency [6] | Potency [9] | Potency [3] | Potency [10] | Potency [11] | Potency [15]

Cc1cc2c(C(C)C)c(O)c(O)c(C=O)c2c(O)c1-c1c(C)cc2c(C(C)C)c(O)c(O)c(C=O)c2c1O
inactive: Potency [1] | Potency [4] | Potency [5] | activity change, positive = activation [8] -47.3% [at 42.5 µM] | Potency [3]
active: Potency [13] 26.6 µM | Potency [16] 11.9 µM | Potency [7] 7.5 µM | Potency [9] 21.3 µM | Potency [14] 12 µM | Potency [10] 26.8 µM | Potency [11] 19 µM
